Article PMC4336329 (PLoS ONE, 2015)
About 14,000 (4.5%) of roughly 310,000 compounds showed an effect of 50% or more. The effect is printed as a negative number. This is one part of a sample in which strong results are shown more often than they occur.

Each compound was assayed against human ether-à-go-go-related gene (hERG) potassium channel (human, UniProt Q12809) (assay: primary screen, population patch clamp on CHO cells stably expressing hERG; higher = less effect of the substance).
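Further: peak tail current of the secondary pulse compared with the same well before compound.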

human ether-à-go-go-related gene (hERG) potassium channel, sequence (Q12809 whole entry, looked up): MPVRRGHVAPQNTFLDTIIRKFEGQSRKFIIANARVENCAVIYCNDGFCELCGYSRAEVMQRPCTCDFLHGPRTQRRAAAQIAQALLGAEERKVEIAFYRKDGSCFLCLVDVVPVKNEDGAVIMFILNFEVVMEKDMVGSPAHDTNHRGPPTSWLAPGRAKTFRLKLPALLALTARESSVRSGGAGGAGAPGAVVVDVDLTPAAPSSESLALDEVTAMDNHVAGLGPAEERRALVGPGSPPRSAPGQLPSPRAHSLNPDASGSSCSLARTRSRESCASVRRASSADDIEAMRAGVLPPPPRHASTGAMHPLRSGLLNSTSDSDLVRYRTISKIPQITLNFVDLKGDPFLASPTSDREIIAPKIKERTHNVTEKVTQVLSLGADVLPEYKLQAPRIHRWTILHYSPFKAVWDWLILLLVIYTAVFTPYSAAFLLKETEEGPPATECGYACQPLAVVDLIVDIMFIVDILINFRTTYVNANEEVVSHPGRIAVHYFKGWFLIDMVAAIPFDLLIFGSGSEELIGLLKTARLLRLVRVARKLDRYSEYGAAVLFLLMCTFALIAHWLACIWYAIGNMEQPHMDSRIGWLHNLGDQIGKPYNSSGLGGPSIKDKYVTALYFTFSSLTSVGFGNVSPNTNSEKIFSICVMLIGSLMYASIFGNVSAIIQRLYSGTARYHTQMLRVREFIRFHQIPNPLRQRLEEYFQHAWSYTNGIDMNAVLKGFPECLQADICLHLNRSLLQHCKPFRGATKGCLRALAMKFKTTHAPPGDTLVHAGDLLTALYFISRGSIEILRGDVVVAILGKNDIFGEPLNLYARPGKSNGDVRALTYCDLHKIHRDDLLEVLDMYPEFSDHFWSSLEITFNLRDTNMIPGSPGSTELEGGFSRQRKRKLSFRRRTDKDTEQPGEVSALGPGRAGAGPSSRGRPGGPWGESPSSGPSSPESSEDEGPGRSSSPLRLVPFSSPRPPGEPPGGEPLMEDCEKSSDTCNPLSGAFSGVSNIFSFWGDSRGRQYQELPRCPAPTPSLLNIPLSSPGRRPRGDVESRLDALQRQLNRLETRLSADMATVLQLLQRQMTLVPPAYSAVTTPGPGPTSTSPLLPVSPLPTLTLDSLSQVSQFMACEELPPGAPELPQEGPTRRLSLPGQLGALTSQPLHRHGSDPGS

Structure (SMILES) | hERG current change (%, negative = inhibition) at 10uM [%]
CN(C)CCN(Cc1ccccc1)C(=O)[C@H](Cc1ccccc1)N1C(=O)c2ccccc2C1=O | -30.1
CCC(=O)NCc1ccc(-c2nc3ncccc3o2)cc1 | 13
COc1cccc(S(=O)(=O)N2CCN(c3ccccc3F)CC2)c1 | -6.35
CC(=O)c1cc(NC(=O)c2ccccc2)c(=O)oc1/C=C/N(C)C | -12.1
CCC(=O)Oc1ccc(C/C(=N\O)c2ccc(O)cc2O)o1 | -8.07
COc1ccc(N2CCN(C(CNS(=O)(=O)c3ccccc3)c3ccccc3)CC2)cc1 (stereo not shown) | -22.5
COC/C=C/C1=CC2=CC(=O)C(C)(OC(=O)c3cnc4ccccc4n3)C(=O)C2=CN1CCOC (stereo not shown) | 13.3
Cc1ccc(S(=O)(=O)N(C)CC(=O)N2CCN(Cc3ccccc3)CC2)cc1 | -24.6
CC(=O)c1ccc(S(=O)(=O)N2CCN(C(=O)c3ccc(-n4cncn4)c([N+](=O)[O-])c3)CC2)cc1 | -19.7
Cc1ccc(NC(=O)CN2CCC(NC(=O)c3cccc(F)c3)CC2)cc1C | -41.3
C=CCn1c(SCCN2CCCC2)nc2c([nH]c3ccccc32)c1=O | -71.7
Cc1nccn1CCN(C)Cc1cn(Cc2ccccc2)nc1-c1ccc2c(c1)OCO2 | -60
O=C(Nc1ccc(Br)cc1)N1CCCC(O)C1 (stereo not shown) | 6.54
COc1cccc(OCc2nnc(SC)n2C)c1 | -7.06
COc1ccc(CCN(C)C(=O)C2CCCN(Cc3ccc(OC)c(OC)c3)C2)cc1OC (stereo not shown) | 9.21
CCSc1nnc(NC(=O)c2cccs2)s1 | -8.23
Cc1cc(C(=O)Nc2ccccc2N2CCOCC2)c(C)o1 | -18.1
NC(=O)CSc1n[nH]c(-c2ccco2)n1 | 24
COc1ccc(OCc2nc(C#N)c(NCCCn3ccnc3)o2)cc1 | -43.4
CCOC(=O)N1CCN(C(=O)c2ccc(CS(=O)(=O)c3ccc(OC)cc3)o2)CC1 | -16
OCCC1CN(Cc2ccc3cccc(F)c3n2)CCN1Cc1ccccc1 (stereo not shown) | -15.6
CC(=O)NCCc1nc2ccccc2n1Cc1ccccc1 | 1.05
Cc1nc(Nc2ccc(C(=O)O)cc2)nc(Nc2ccc(C(=O)O)cc2)c1[N+](=O)[O-] | 15.3
CC(C)(C)NC(=O)CSC(=Nc1ccccc1F)NC#N | -0.709
Cc1ccc(/C(O)=C/C(=O)C(=O)NNC(=O)C(O)(c2ccccc2)c2ccccc2)cc1 | 14.5

Structure (SMILES) | hERG current change (%, negative = inhibition) at 10uM [%]
COc1ccc(OC)c(NC(=O)Nc2nnc(N3CCC(C)CC3)s2)c1 | 5.07
CCOC(=O)Cc1csc(NC(=O)COc2ccc3c(c2)CCC3)n1 | -1.14
CC(=O)N1CCC2(CC1)C(C#N)=C(N)Oc1n[nH]c(C)c12 | 15.5
CC(=O)Nc1ccc(NC(=O)C2CCCN(C(=O)c3ccc(Cl)cc3)C2)cc1 (stereo not shown) | 6.47
CN1CCN(c2ccc(S(C)(=O)=O)cc2[N+](=O)[O-])CC1 | -2.78
CC(C)(C)NCC(O)COc1c(F)cc(Br)cc1F.Cl (stereo not shown) | -7.38
Cc1ccc(N2C(=O)CC(Sc3nc(-c4ccccc4)c4cc(Cl)ccc4n3)C2=O)c(C)c1 (stereo not shown) | 3.36
COc1ccccc1CCCNC(=O)C1CCC(=O)N(Cc2ccccc2F)C1 (stereo not shown) | -1.76
Cc1ccc(C)c(N2CCN(C(=O)CCCn3ncn4c(cc5occc54)c3=O)CC2)c1 | -63.4
O=C(CN1CCC(C(=O)c2ccc3c(c2)OCCO3)CC1)NCc1ccc(F)cc1 | -30.2
Cc1cccc(CN2CCN(C(=O)Cc3ccccc3)CC2)c1.O=C(O)C(=O)O | 4.99
COc1ccccc1CN1CCC(CNS(=O)(=O)c2cc(-c3onc(C)c3C)ccc2OC)CC1 | -76.7
COc1ccccc1N1CCN(C(=O)c2cc(C)oc2C)CC1 | 21
O=C(NC(=S)Nc1cc(C(F)(F)F)ccc1N1CCOCC1)c1ccco1 | 3.6
O=C(Cn1nnc(-c2ccccc2)n1)Nc1cccc(S(=O)(=O)N2CCOCC2)c1 | -56.2
CCOc1ccc(C(=O)C2CCN(C(=O)c3ccc([N+](=O)[O-])cc3)CC2)cc1 | -79.9
O=C(Cc1ccc(NC2=NC3CS(=O)(=O)CC3S2)cc1)NCCc1ccccc1 (stereo not shown) | 6.22
CCOc1ccc(S(=O)(=O)N2CCN(CC(O)COc3cccc([N+](=O)[O-])c3)CC2)cc1 (stereo not shown) | -65.5
COc1cccc(-n2c(SCC(=O)NCCC3=CCCCC3)nc3n[nH]c(C)c3c2=N)c1 | -58.9
CCOc1ccc(CCNC(=O)c2ccc(Cl)c(S(=O)(=O)N3CCOCC3)c2)cc1OCC | -20.4
Nc1ccc(C2(c3ccc(N)cc3)CCCCC2)cc1 | 22.1
Cc1ccc(-c2nnc(SCC(=O)Nc3nc4c(s3)CCCC4)n2C)cc1 | 6.99
CCOC(=O)C1(Cc2ccccc2)CCN(Cc2cc(OC)c3c(c2)OCO3)CC1 | -60.7
CS(=O)(=O)NNC(=O)Cn1nnc(-c2cc(C(F)(F)F)cc(C(F)(F)F)c2)n1 | 19.7
Cc1ccccc1S(=O)(=O)Cc1ccc(C(=O)N2CCN(c3ccc(F)cc3)CC2)o1 | -64.3

Structure (SMILES) | hERG current change (%, negative = inhibition) at 10uM [%]
CCOC(=O)c1cc2c(=O)n3ccccc3nc2n(Cc2ccccc2)c1=N | -74.6
CCCc1nnc(NC(=O)CC(C)c2ccccc2)s1 (stereo not shown) | 2.66
C=C1C(=O)[C@@]23[C@H](O)C[C@@H]4C(C)(C)CC[C@H](O)[C@@]4(C)[C@@H]2CC[C@@H]1[C@H]3O | -9.9
O=C(Nc1ccccn1)c1ccc2c(c1)OCCO2 | 11.5
O=C(Nc1cccnc1)c1ccccc1NS(=O)(=O)c1ccc(F)cc1 | -11.5
C=CCc1ccc(OCC(O)CN2CCN(Cc3ccc(Cl)cc3)CC2)c(OC)c1.Cl (stereo not shown) | -75.7
CCOc1ccc(NC(=O)c2ccc(-n3cccn3)nc2)cc1 | 18.7
CCC1(CC)C(=O)C2=C3C1[C@H](C(=O)OC)C=C(C(=O)OC)C[C@H]3[C@H]1C(=O)NC(=O)[C@H]1[C@H]2C (stereo partly shown) | 3.57
O=C(O)CC/C(=N/NC(=O)c1cccs1)c1ccccc1 | 6.16
CC1(C)C(C=C(Cl)Cl)C1C(=O)Nc1ccc([N+](=O)[O-])cc1 (stereo not shown) | 18.9
CN1CCN(C(=O)/C(=C/c2ccc([N+](=O)[O-])cc2)NC(=O)c2ccccc2)CC1 | -81.5
COc1ccc(N2CC(C(=O)Nc3c(C(N)=O)oc4ccccc34)CC2=O)cc1 (stereo not shown) | -15
CCc1cccc(C)c1NC(=O)C1CCCN1C(=O)NCc1ccccc1 (stereo not shown) | 18.4
COc1ccc(S(=O)(=O)N(CCCN2CCCC2=O)Cc2cc3c(C)ccc(C)c3[nH]c2=O)cc1 | -36.1
O=C(Nc1ccccc1N1CCCC1)c1cccc(F)c1 | 6.24
CC1CCCCN1C(=O)NC1CC(=O)N(c2ccc3c(c2)OCCO3)C1 (stereo not shown) | 5.7
COC(=O)C(C)N(C#N)c1nc(C)cc(C)n1 (stereo not shown) | 8.78
CCOc1ccc2oc(C(=O)N3CCN(c4ccccn4)CC3)c(C)c2c1 | -34.3
O=C(CN1C(=O)S/C(=C\c2ccccc2F)C1=O)NCCCn1ccnc1 | -9.34
CCCCCn1c(C(C)NC(=O)CCC)nc2ccccc21 (stereo not shown) | -48.4
COc1ccccc1NC(=O)COC(=O)[C@@H]1CCCN1C(=O)c1cccs1 | -40.6
CCCNC(=O)c1[nH]c(C)c(C(C)=O)c1C | 19.3
O=C1Nc2ccccc2/C1=N\N1CCOCC1 | 2.95
O=C(Nc1ccccn1)C(F)(F)C(F)(F)C(F)(F)C(F)(F)C(=O)Nc1ccccn1 | -18
CC(C)c1cc(NCCCN2CCOCC2)n2c(nc3ccccc32)c1C#N | -79.9

Structure (SMILES) | hERG current change (%, negative = inhibition) at 10uM [%]
COc1cccc(C(=O)Nc2ccc(N3CCN(C(=O)c4cccs4)CC3)cc2)c1 | -19.7
CCN1CCCC1CNC(=O)c1cc(OC)c(OC)c(OC)c1 (stereo not shown) | 12.8
CCc1ccc(CNCCc2ccccc2F)cc1 | -67.7
COC(=O)Cc1[nH]nc2c1C(c1c[nH]c3ccccc13)C(C#N)=C(N)O2 (stereo not shown) | 17.8
CC(=O)c1ccc(C(=O)N(CCN(C)C)c2nc3c(Cl)cccc3s2)cc1.Cl | -48.6
O=C(/C=C/c1ccc(Cl)cc1)N1CCN(c2ccc(Cl)cc2[N+](=O)[O-])CC1 | -92.9
CCOC(=O)C1(CCc2ccccc2)CCN(C(=O)C2CCCO2)CC1 (stereo not shown) | -13
COc1cc(S(=O)(=O)NCc2ccc3c(c2)OCO3)ccc1Cl | -26.1
Cc1csc(NC(=O)CSc2nnc3ncccn23)n1 | -14.3
O=C(CCCOc1ccc(Cl)cc1Cl)NCCCn1ccnc1 | -62.5
CCc1ccccc1Nc1nc(-c2cccnc2)cs1 | -3.32
Cc1ccc(/C=N/NC(=O)c2nnn(-c3nonc3N)c2C(C)C)o1 | -4.22
COc1ccc(NC(=O)CNCCC2=CCCCC2)cc1 | 7.2
CCOc1ccc2oc(C(=O)NCC3CCCO3)c(C)c2c1 (stereo not shown) | 11
Cc1nn(C)c(C)c1CCC(=O)N1CCCC(N2CCN(c3ccc(F)cc3)CC2)C1 (stereo not shown) | -12.5
O=[N+]([O-])c1ccc(N2CCN(Cc3ccncc3)CC2)cc1 | -64.8
O=C(NCCS(=O)(=O)N1CCN(c2ccccc2)CC1)C1CC(=O)N(c2ccc(F)cc2)C1 (stereo not shown) | -1.02
O=C(c1ccc(OC2CCN(CCCc3ccccc3)CC2)cc1)N1CCCC1 | -69.8
O=C(Nc1ccccc1F)c1ccc(CN2CCc3ccccc3C2)cc1 | 13.7
COc1ccc(C(=O)Nn2c(SCC(=O)NCC3CCCO3)nc3ccccc3c2=O)cc1 (stereo not shown) | 2.75
O=C(CN1CCCC1)NC(c1ccccc1)c1ccccc1.O=C(O)C(=O)O | -34.7
Cc1ccc(-n2c(SCc3ccc(C#N)cc3)nnc2-c2ccccn2)cc1 | -48.7
COc1cccc(C2c3[nH]c4ccccc4c3CCN2Cc2ncc[nH]2)c1 (stereo not shown) | -49.4
COc1ccc(C(=O)NCc2ccccc2OC)c(OC)c1 | -11.6
CCN(CC)CCn1c2c(c(SCC(=O)Nc3ccc4c(c3)OCCO4)nc1=O)CCCC2 | -20.4
